Drawing on PubChem BioAssay (NCI), this text covers growth for eight compounds.

Common to all, as to assay: NCI-60 one-dose screen, 48 h (100 = growth as untreated, 0 = no growth, -100 = all killed)
The subject of experiment [1] is HCT-15 colon. To be noted: 10 µM unless noted.
Experiment [2] concerns HT29 colon. To be noted: 10 µM unless noted.
Experiment [3] has as its system SNB-75 CNS. Particulars: 10 µM unless noted.
Experiment [4] relates to SNB-19 CNS. Particulars: 10 µM unless noted.
Experiment [5] relates to U251 CNS. Particulars: 10 µM unless noted.
For experiment [6], the system named is PC-3 prostate. To be noted: 10 µM unless noted.
The test system of experiment [7] is SK-MEL-5 melanoma. To be noted: 10 µM unless noted.
Experiment [8] concerns UACC-62 melanoma. Particulars: 10 µM unless noted.
The test system of experiment [9] is LOX IMVI melanoma. To be noted: 10 µM unless noted.
Experiment [10] relates to SK-MEL-28 melanoma. To be noted: 10 µM unless noted.
For experiment [11], the system named is SK-MEL-2 melanoma. Particulars: 10 µM unless noted.
In experiment [12] the test system is EKVX NSCLC. To be noted: 10 µM.
The subject of experiment [13] is SN12C renal. To be noted: 10 µM unless noted.
Experiment [14] concerns UO-31 renal. To be noted: 10 µM unless noted.
The test system of experiment [15] is TK-10 renal. To be noted: 10 µM unless noted.
The test system of experiment [16] is ACHN renal. To be noted: 10 µM unless noted.
The test system of experiment [17] is CAKI-1 renal. To be noted: 10 µM unless noted.
The subject of experiment [18] is A498 renal. Particulars: 10 µM unless noted.
Experiment [19] deals with CCRF-CEM leukemia. Particulars: 10 µM.
The test system of experiment [20] is MOLT-4 leukemia. Particulars: 10 µM unless noted.

This is part of a sample that, as a whole, favours compounds with a hit. Of some 83,000 tested, about 20% had one in any assay.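 Activity criterion: percent growth below 10, measured after cells in 96-well plates were exposed to a single compound concentration for 48 hours.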 A number with no mark means an inactive call. Calls of active or inactive are those of the source.

Turning to `Clc1ccc(N/N=C/c2ccccn2)nc1`, the growth in experiment [1] was 20.6%; in experiment [2], 27.3%; in [3], 21.7%; in experiment [4], 28.2%; in experiment [5], 18.1%; in [6], 39.3%. The growth in experiment [7] was -66.3% (active); in [8], -7.02% (active); in [9], -6.42% (active); in experiment [10], 20%; in experiment [11] it was 37.4%; in experiment [12], 5.55% (active). Further, the growth in experiment [13] was 14.4%; in [14], -12% (active); in [15], 26.7%; in experiment [16] it was 5.14% (active); in experiment [17] it was 8.53% (active); in experiment [18] it was -3.65% (active). In addition, the growth was 11.6% in experiment [19] and 5.02% (active) in experiment [20].

Regarding `CCCCCCCCCC[N+](C)(C)C`, the growth in [1] was 39.3%; in experiment [2] it was 8.24% (active); in experiment [3], -22.8% (active); in experiment [4], 13.4%; in experiment [5], -75.4% (active); in experiment [6], -49% (active). In addition, the growth in experiment [7] is -13.6% (active); in experiment [8], 28.5%; in experiment [9] it was -78.4% (active); in [10] it was 51.8%; in experiment [11] it was 56.3%; in experiment [12], 72.9%. Further, the growth in experiment [13] is 29.5%; in experiment [14] it was 72.9%; in experiment [15] it was -25.1% (active); in [16] it was 24.9%; in experiment [17] it was 58.4%; in experiment [18] it was 32.9%. In addition, the growth in experiment [19] was -18.8% (active); in experiment [20] it was -0.229% (active).

Turning to `CC(C)OC(=O)[C@H](C)N[P@@](=O)(OC[C@@]1(C)O[C@@H](n2cc(F)c(N)nc2=O)C[C@@H]1O[P@](=O)(N[C@@H](C)C(=O)OC(C)C)Oc1ccccc1)Oc1ccccc1`, the growth in experiment [1] was 106%; in experiment [2], 86%; in [3], 78.3%; in experiment [4] it was 73.8%; in experiment [5], 93.2%; in experiment [6], 71.4%. Besides, the growth was 90.6% in experiment [7]; 99.3% in [8]; 80.8% in experiment [9]; 93.5% in [10]; 122% in [11]; 109% in experiment [12]. In addition, the growth in experiment [13] was 72.6%; in experiment [14], 98.6%; in [15], 101%; in experiment [16] it was 92.4%; in experiment [17], 94.6%; in [18] it was 45%. Also, the growth is 61.4% in [19] and 67.5% in experiment [20].

For the compound `COCC(=O)NNc1[nH]c(-c2ccc(OC)cc2)cc1C#N`, the growth in experiment [1] was 107%; in [2] it was 110%; in [3], 120%; in experiment [4] it was 114%; in [5] it was 103%; in experiment [6] it was 97%. The growth in experiment [7] was 117%; in experiment [8], 99.4%; in experiment [9], 110%; in experiment [10] it was 120%; in [11], 108%; in experiment [12], 112%. For the same compound, the growth in experiment [13] was 112%; in experiment [14] it was 95.4%; in experiment [15], 92.7%; in experiment [16], 110%; in experiment [17], 105%; in [18], 116%. In addition, the growth in [19] is 55.9%; in experiment [20], 81.8%.

Take `NC(=O)c1c(Nc2ccccc2)nn2cc(-c3nc4ccccc4s3)c(N)nc12`: the growth in experiment [1] was 101%; in experiment [2], 103%; in experiment [3] it was 88.9%; in [4] it was 92.7%; in [5], 101%; in experiment [6], 91.4%. Besides, the growth in experiment [7] was 97.3%; in experiment [8], 97.3%; in experiment [9], 94%; in [10], 113%; in experiment [11], 100%; in [12], 89.5%. The growth in [13] was 95.5%; in experiment [14], 81.3%; in experiment [15], 124%; in [16], 96.3%; in experiment [17] it was 86.2%; in experiment [18], 92.5%. In addition, the growth was 99.2% in experiment [19] and 93.3% in experiment [20].

Take `O=C(N/N=C/c1cc(Cl)ccc1O)C(=O)N/N=C/c1cc(Cl)ccc1O`: the growth in [1] was 44.7%; in [2] it was 45.4%; in [3] it was 71.9%; in [4] it was 82.6%; in experiment [5] it was 50%; in [6], 56.1%. Further, the growth is 56.3% in experiment [7]; 64.7% in [8]; 47.9% in experiment [9]; 93.2% in [10]; 109% in experiment [11]; 69.2% in experiment [12]. For the same compound, the growth in [13] was 79.5%; in [14], 48.2%; in experiment [15] it was 76.3%; in [16], 53.4%; in experiment [17], 37.2%; in experiment [18], 81.3%. Also, the figures for the growth in [19] and in experiment [20] were 39.7% and 55.9%, respectively.

As to `Cc1c(CN(C)C)cc(C(C)C)cc1C(C)C`, the growth in [1] is 113%; in experiment [2], 86.4%; in experiment [3], 96.7%; in experiment [4] it was 102%; in experiment [5] it was 100%; in experiment [6], 109%. Moreover, the growth is 104% in experiment [7]; 106% in experiment [8]; 98.7% in experiment [9]; 107% in experiment [10]; 107% in [11]; 106% in [12]. Moreover, the growth in [13] is 96.9%; in [14], 108%; in experiment [15] it was 94.9%; in experiment [16] it was 112%; in experiment [17], 103%; in [18] it was 94.8%.

As for `COc1ccc2nc3cc(Cl)ccc3c(NCCCNC(C)=O)c2c1`, the growth in experiment [1] is 23.6%; in experiment [2] it was 27%; in experiment [3] it was 68.9%; in experiment [4], 43.4%; in experiment [5] it was 32.3%; in [6], 39.6%. The growth in experiment [7] is 23.5%; in experiment [8], 42.6%; in experiment [9], 15.9%; in experiment [10], 38.8%; in experiment [11] it was 52.3%; in experiment [12] it was 68.5%. Also, the growth in experiment [13] was 38.1%; in [14] it was 21.2%; in [15] it was 44.2%; in [16], 16.1%; in experiment [17] it was 40.6%; in experiment [18], 22.6%. The values for the growth in experiment [19] and in [20] were 39% and 26.5%, respectively.
